From PubChem
Rab2 wt GTP – changes GTP binding to wildtype dog Rab2A, up or down. P61105. GST-Rab2 wt beads, Bodipy-GTP binding, flow cytometry. GTP binding activity, % at 10 µM. 0.19% of 190,000 active. AID 760;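 active = GTP binding activity at least 20 points away from 100%, either lowered or raised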
HRas wt GTP – changes GTP binding to wildtype human HRas; P01112; GST-Ras wt beads, Bodipy-FL-GTP binding, flow cytometry; actives lie on both sides; GTP binding activity, % at 10 µM; 0.14% of 190,000 active;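 active = GTP binding activity at least 20% away from the 100% baseline, either lowered as inhibitor or raised as activator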
Cdc42 wt – changes GTP binding to wildtype human Cdc42; P60953; GST-Cdc42 beads, Bodipy-GTP binding, flow cytometry; actives lie on both sides; percent activity (GTP binding), % at 10 µM; 0.2% of 190,000 active; AID 761;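 active = percent activity GTP binding at least 20 points away from the 100% baseline, either down as inhibitor or up as activator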;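 note: median bead fluorescence of bound Bodipy-FL-GTP at 100 nM; below 100% means less GTP binding so inhibitor and above means activator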
Target sequence (P60953 whole entry, looked up): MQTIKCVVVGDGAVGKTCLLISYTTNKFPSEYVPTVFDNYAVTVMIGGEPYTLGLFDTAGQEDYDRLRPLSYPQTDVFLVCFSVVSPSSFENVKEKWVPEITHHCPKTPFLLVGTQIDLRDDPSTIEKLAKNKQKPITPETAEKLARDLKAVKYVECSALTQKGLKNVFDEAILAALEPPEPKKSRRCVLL
Rac1 wt GTP bind – human Rac1 wildtype GTP binding, inhibitors and activators; GST-Rac1 beads, fluorescent GTP binding, flow cytometry; actives lie on both sides; 0 = cold GTP competed, 100 = untreated; GTP binding activity (% of control), % at 10 µM; 0.27% of 190,000 active; AID 757;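 active = GTP binding activity at least 20 points away from the 100% control level, either lower or higher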
Rab7 wt modul – modulators of GTP binding to dog Rab7 wildtype GTPase | GST-Rab7 beads, fluorescent GTP binding, flow cytometry; actives lie on both sides; untreated = 100%, excess cold GTP = 0% | GTP binding activity (percent of control), % at 10 µM | 0.055% of 190,000 active | AID 758;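 active = fluorescent GTP binding to Rab7 beads changed by at least 20 points from the 100% baseline, either direction, mostly lower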;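 note: median green fluorescence of bound Bodipy-FL-GTP per Rab7 bead population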
Rac1 mut GTP – human Rac1 activated mutant GTP binding change | GST-Rac1 activated beads, fluorescent GTP binding, flow cytometry; actives lie on both sides; 100% means binding = to untreated wells | percent activity (GTP binding), % at 10 µM | 0.11% of 190,000 active | P63000 | AID 764;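 active = GTP binding at least 20 percentage points away from the 100% baseline, in either direction, so actives lie on both sides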
Each line names hits and unclear results; the compound was inactive in the other large screens; [ ] = another dose, or the depositor's remark. An excerpt weighted towards active compounds, which were near 0.4% of everything screened.

Cc1nnc2ccc(-c3ccc(NC(=O)c4ccco4)cc3)nn12	Rac1 wt GTP bind 75
COc1cc2c(-c3ccc(O)cc3)nc3c(c(C)nn3-c3ccccc3)c2cc1OC	none
COc1ccc([N+](=O)[O-])cc1NC(=S)NC(NC(=O)Cc1ccc(OC)c(OC)c1)C(Cl)(Cl)Cl (configuration not stated)	Rab2 wt GTP 55, HRas wt GTP 57, Cdc42 wt 54, Rac1 wt GTP bind 74, Rac1 mut GTP 79
O=C(COC(=O)c1cc2ccccc2o1)c1ccccc1	none
Cc1ccc2c(c1)c1nnc(SCC(=O)N3CCCc4ccccc43)nc1n2CC(=O)O	Rab2 wt GTP 66.0, HRas wt GTP 67.0, Cdc42 wt 64.0, Rac1 wt GTP bind 66.0
CC1=CC(=O)C=C(C)C1=NOS(=O)(=O)c1ccccc1	Rac1 mut GTP 78
COc1ccc(C(=O)OCC(=O)Nc2nc3c(F)c(F)c(F)cc3s2)cc1OC	none
COc1cccc(N2CCN(C(=O)CCCCCNc3nc(=S)[nH]c4ccccc34)CC2)c1	Cdc42 wt 79.0, Rac1 wt GTP bind 74.0
COc1ccccc1CNc1ccc(N2CCOCC2)c(C(=O)O)c1	none
CCOc1ccc(Oc2ccc(Cl)cc2N)cc1	none
Cc1cc(C)c2nc(NNC(=O)c3cc(=O)c4ccccc4o3)sc2c1	Rab2 wt GTP 79.0, Cdc42 wt 77.0, Rac1 mut GTP 71.0
Cc1ccc(S(=O)(=O)ON=C2CCN(S(=O)(=O)c3ccccc3)CC2)cc1	none
